Several values for one entry are separate records, joined by “and”; a condition that tells them apart may be missing. Equal values may be shown once. Inconclusive results are not listed. Entries that show only a call come without a potency. Where a structure was tested more than once in an assay, its records may differ in their call. Activity calls are given as the source filed them. The call rests on the fitted dose curve; in most records, active means well fitted cell-killing curve with a large enough effect in the repeat runs; inconclusive means weak or mixed curves, or effect the other way; inactive means flat fitted curve, though single readings scatter.
Potency means the concentration at half of the fitted maximal effect.

The test is described as follows: qHTS assay to identify small molecule agonists of the estrogen receptor beta (ER-beta) signaling pathway - cell viability counter screen (AID 1259380). Further: nearly all actives have a fitted effect of over 30% in size. The following applies: ER-beta-bla HEK293T viability, CellTiter-Glo luminescence, 16 h; series mostly up to 92.4 µM; activity change, negative = cytotoxicity: at the top concentration. From the text:
National Center for Advancing Translational Sciences [NCATS]
NIH Chemical Genomics Center [NCGC]
U.S. Environmental Protection Agency [EPA]
National Institutes of Environmental Health Sciences [NIEHS]
National Toxicology Program [NTP]
U.S. Food and Drug Administration [FDA]
Estrogen receptor (ER), a nuclear hormone receptor, plays an important role in development, metabolic homeostasis and reproduction. Two subtypes of ER, ER-alpha and ER-beta, have similar expression patterns with some uniqueness in both types. Endocrine disrupting chemicals (EDCs) and their interactions with steroid hormone receptors like ER causes disruption of normal endocrine function. To identify the compounds that activate ER signaling, an ER beta-UAS-bla GripTite cell line (Life Technologies, Madison, WI, USA) containing a beta-lactamase reporter gene under the control of an UAS response element was used to screen Tox21 10K compound library. The cytotoxicity of the Tox21 compound library against the ER-beta-bla cell line was tested in parallel by measuring the cell viability using CellTiter-Glo assay in the same wells.
Tox21 Assay Protocol Summary:
ER-beta-UAS-bla HEK293T cells were dispensed at 2,000 cells/5 uL of assay medium containing 2% charcoal stripped FBS per well into black wall/clear-bottom 1536-well plates using a Multidrop Combi (ThermoFisher Scientific, Waltham, MA) dispenser. After the assay plates were incubated at a 37C and 5% CO2 for 6 hr, 23 nL of compounds dissolved in DMSO, positive controls or DMSO only was transferred to the assay plate by a Pintool station (Kalypsys, San Diego, CA). The plates were incubated at 37C and 5% CO2 for 16 hr. Then 1 uL of LiveBLAzerTM B/G FRET substrate was added using a BioRAPTR FRD (Flying Reagent Dispenser, Aurora Discovery, San Diego, CA) and then the plates were incubated at room temperature for 2 hours, and fluorescence intensity was measured by an Envision plate reader (PerkinElmer, Shelton, CT). For cell viability readout that measures cytotoxicity, 4 uL/well of CellTiter-Glo reagent was added into the assay plates using a FRD. After 30 min incubation at room temperature, the luminescence intensity in the plates was measured using a ViewLux (PerkinElmer) plate reader.
A general note: Quantitative high-throughput screening tests each substance at several concentrations.
With `CCCCCc1cc(O)cc(O)c1`, the “activity change, negative = cytotoxicity” value was 3.9% (inactive).
On to `Cc1cccc(N)c1N`, for which the “activity change, negative = cytotoxicity” value is 1.61% (inactive).
Consider `CC(C)C(=O)OCC(C)(C)C(OC(=O)C(C)C)C(C)C` (stereo not given), for which the Potency entry is “inactive”.
Consider `CCCCCCCCOC(=O)c1ccccc1C(=O)OCCCCCCCC`, for which the “activity change, negative = cytotoxicity” value was -1.68% (inactive).
Regarding `CCCCOCCOP(=O)(OCCOCCCC)OCCOCCCC`, the Potency was 24.4 µM (active).
Regarding `CCOP(=S)(OCC)O/N=C(\C#N)c1ccccc1`, the Potency result was “inactive”.
As to `O=[N+]([O-])c1cccc2ccccc12`, the Potency result is “inactive”.
As to `N[C@@H](Cc1ccc(N(CCCl)CCCl)cc1)C(=O)O`, the “activity change, negative = cytotoxicity” value was -2.23% [at 42.5 µM] (inactive).
With `c1ccc(-c2cccc(-c3ccccc3)c2)cc1`, the Potency was 19.5 µM (active) and 30.6 µM (active).
With `CC(C)c1ccc(CO)cc1`, the Potency result was “inactive”.
Take `C=CCN(CC=C)C(=O)C(Cl)Cl`: the Potency result is “inactive”.
In the case of `O=C(CCl)c1ccccc1`, the Potency result is “inactive”.
On to `CC1(C)C(C=C(Cl)Cl)C1C(=O)OC(C#N)c1cccc(Oc2ccccc2)c1` (stereo not given), for which the Potency entry was “inactive”.
Consider `O=C(Nc1ccc(Br)cc1)c1cc(Br)cc(Br)c1O`, for which the Potency was 19.3 µM (active) and 29.8 µM (active).
Regarding `NC(=S)Nc1ccccc1`, the Potency is 44 µM (active) and inactive.
On the same count and under the same terms, the value for `CCCCCCCCCCCOC(=O)c1ccccc1C(=O)OCCCCCCCCCCC` was “inactive”; that for `C=C(C)C(=O)OCC1CO1` (stereo not given) was “inactive”.
In the case of `CCCCNC(=O)n1c(NC(=O)OC)nc2ccccc21`, the “activity change, negative = cytotoxicity” value is -6.17% (inactive).
As to `O=C1C=CC(=O)C=C1`, the Potency result was “inactive”.
On to `c1ccc(NNc2ccccc2)cc1`, for which the Potency entry is “inactive”.
On the same count and under the same terms, under `COP(=S)(OC)Oc1cc(Cl)c(Cl)cc1Cl` stands “inactive”; under `c1ccc(P(c2ccccc2)c2ccccc2)cc1`, “inactive”; under `Nc1ccc(Cl)cc1N`, 54.5 µM (active).
Still for that read-out and setting: the value for `N#Cc1cc(Br)c(O)c(Br)c1` was “inactive”; that for `C[C@]12CCC(=O)C(O)=C1CC[C@@H]1[C@@H]2CC[C@]2(C)C(=O)CC[C@@H]12` was 24.3 µM (active).
Take `S=C1NCCN1`: the “activity change, negative = cytotoxicity” value was -6.91% (inactive).
Take `O=P(O)(O)CCCl`: the “activity change, negative = cytotoxicity” value was 12.3% (inactive).
For `Cc1ccc(OP(=O)(Oc2ccc(C)cc2)Oc2ccc(C)cc2)cc1`, the Potency was 68.5 µM (active).
With `Oc1cc(Cl)c(Cl)cc1Cl`, the Potency result is “inactive”.
On the same count and under the same terms, the value for `C1=Cc2cccc3cccc1c23` was “inactive”; that for `CCCCN(CC)c1c([N+](=O)[O-])cc(C(F)(F)F)cc1[N+](=O)[O-]` was “inactive”.
On the same count and under the same terms, the value for `CCC(=O)O[C@H]1CC[C@H]2[C@@H]3CCC4=CC(=O)CC[C@]4(C)[C@H]3CC[C@]12C` was 68.6 µM (active); that for `CCC(C)c1ccc(O)cc1` (stereo not given) was “inactive”; that for `CCN(CC)C(=O)/C(Cl)=C(\C)OP(=O)(OC)OC` was “inactive”.
As for `CCN(CC)C(=O)SCc1ccc(Cl)cc1`, the Potency result is “inactive”.
As to `Nn1cnnc1`, the Potency entry was “inactive”.
Consider `CC(C)(c1cc(Cl)c(O)c(Cl)c1)c1cc(Cl)c(O)c(Cl)c1`, for which the “activity change, negative = cytotoxicity” value was -25.7% (inactive).
With `OCC(O)CO`, the Potency result is “inactive”.
`Cc1ccccc1[N+](=O)[O-]`: the “activity change, negative = cytotoxicity” value is 8.83% (inactive).
For `NNC(=S)NN`, the Potency was 30.6 µM (active).
